From PubChem BioAssay
Sampled rows, rich in hits. Any-hit rate of the full collection: about 11%.
3T3 cytotox: NIH 3T3 cell cytotoxicity | Potency, µM (titrated, usually from 96.7 µM), without a hit: at the highest dose activity change, negative = cytotoxicity, usual class: inhibitors | AID 1345082 | 94,000 tested, 4.3% active | NIH 3T3 viability, CellTiter-Glo ATP luminescence, 48-72 h; note: nearly all actives have a fitted effect of over 55% in size
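First NIH 3T3 cells are plated at 400 cells/well; next compound is pinned in; then plates incubate 48 or 72 hr at 37 °C; finally CellTiter-Glo is added and luminescence read after 10 min.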
HEK cytotox: cytotoxic compounds in HEK 293 cells; HEK 293 viability, ATP luminescence (CellTiter-Glo), 48-72 h; Potency, µM (titrated, usually from 115 µM), for inactives: at the top dose activity change, negative = cytotoxicity, actives largely listed as inhibitors; 94,000 tested, 6.6% active; note: nearly all actives have a fitted effect of over 60% in size
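qHTS cytotoxicity; HEK 293, 250 cells/well; compound pinned; 48 or 72 hr, 37 degree Celsius, 5% CO2, 95% humidity; CellTiter-Glo, 10 min RT; luminescence (ATP).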
Luciferase inh: blocks purified firefly luciferase enzyme activity | P08659 | 76,000 tested, 2.5% active | purified P. pyralis luciferase, luminescence, biochemical | Potency, µM (top dose mostly 115 µM), actives largely listed as inhibitors | AID 1347043; note: nearly all actives have a fitted effect of over 65% in size
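FLuc 10nM, D-luciferin 10uM, ATP 10uM, Mg acetate 10mM, Tris acetate pH 7.5, Tween/BSA; cpd qHTS; enzyme added last; CCD luminescence.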
NPR1 antag: human Npr1 receptor antagonism; P16066; HEK293 hNpr1 GloSensor cGMP, ANP-stimulated luminescence; Potency, µM (series often up to 46.3 µM), for the others: at the highest dose activity change, negative = inhibition, most hits filed as inhibitors; 76,000 tested, 1.6% active; AID 1347048; calls by dose curve; note: nearly all actives have a fitted effect of over 60% in size
Target sequence (P16066 whole entry, looked up): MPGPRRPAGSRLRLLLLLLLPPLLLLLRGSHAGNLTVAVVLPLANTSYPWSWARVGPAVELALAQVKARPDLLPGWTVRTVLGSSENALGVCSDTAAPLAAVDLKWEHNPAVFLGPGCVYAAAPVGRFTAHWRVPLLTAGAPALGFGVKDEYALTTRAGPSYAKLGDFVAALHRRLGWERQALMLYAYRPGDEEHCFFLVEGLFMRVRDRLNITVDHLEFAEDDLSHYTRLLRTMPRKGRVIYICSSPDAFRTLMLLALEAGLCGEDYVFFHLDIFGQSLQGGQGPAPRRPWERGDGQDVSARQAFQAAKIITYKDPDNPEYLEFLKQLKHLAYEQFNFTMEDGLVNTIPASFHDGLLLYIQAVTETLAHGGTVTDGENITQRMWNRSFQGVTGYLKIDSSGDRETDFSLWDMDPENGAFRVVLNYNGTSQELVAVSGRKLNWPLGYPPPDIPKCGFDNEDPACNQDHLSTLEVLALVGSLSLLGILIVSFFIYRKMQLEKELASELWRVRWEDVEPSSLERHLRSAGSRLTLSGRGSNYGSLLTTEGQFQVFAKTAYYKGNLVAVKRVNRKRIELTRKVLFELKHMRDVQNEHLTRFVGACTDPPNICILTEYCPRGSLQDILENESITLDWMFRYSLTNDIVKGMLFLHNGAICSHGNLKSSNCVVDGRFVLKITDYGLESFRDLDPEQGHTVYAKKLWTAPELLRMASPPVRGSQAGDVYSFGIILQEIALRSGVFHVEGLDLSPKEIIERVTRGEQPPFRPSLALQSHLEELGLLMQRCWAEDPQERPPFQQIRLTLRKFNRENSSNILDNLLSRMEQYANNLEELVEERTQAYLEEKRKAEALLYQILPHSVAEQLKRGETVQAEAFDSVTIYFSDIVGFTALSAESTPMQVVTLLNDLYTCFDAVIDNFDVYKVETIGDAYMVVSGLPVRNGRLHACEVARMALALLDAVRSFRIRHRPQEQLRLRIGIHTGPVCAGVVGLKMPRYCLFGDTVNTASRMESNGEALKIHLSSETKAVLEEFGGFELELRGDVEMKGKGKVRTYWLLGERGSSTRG
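HEK293 cells stably expressing human Npr1 and cGMP GloSensor pGS-40F, loaded 2 h with 2% GloSensor reagent, given compound 30 min at room temperature. Luminescence read before and 20 min after 0.1 nM hNppA.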
An asterisk follows results filed as active; i = inactive; ? = inconclusive; . = no result shown; ! = a repeat was not active; [ ] = remark or other dose. Unless noted, calls come from the whole dose curve; as a rule, active = well fitted curve in the direction sought with a large enough effect; inconclusive = small, poorly fitted or top-dose-only effect, or another doubt; inactive = no such curve, though single readings can be large; an effect the other way counts as inactive or inconclusive. % is set by controls: 0 for no effect and ±100 for the full control effect; potency is the fitted concentration of half-maximal effect.

SMILES | 3T3 cytotox | HEK cytotox | Luciferase inh | NPR1 antag
O=C(CCc1ccccc1)N1CCCCCC1CN1CCOCC1 (configuration not stated) | -24.6% | -8.7% | i | -1.2%
CN1CCCN(S(=O)(=O)c2cccc(Cl)c2)c2ccccc21 | ? | 39.8µM* | i | -20.4%
CCCCCC(=O)N1CCC(=O)N(CCOC)C[C@H]2COc3ccc(C)cc3[C@H]21 | ? | -18.4% | . | .
CN1CCN(C(=O)c2ccc3nnc(-c4cccc(C(F)(F)F)c4)n3c2)CC1 | -15.8% | 4.9% | . | .
CCOCCCNC(=O)c1ccccc1-c1ccc(OC)nn1 | -8.8%[138 µM] | 3.1%[172 µM] | . | .
COc1cncc(Nc2ncc(-c3cccnc3)c3c2OCC3)c1 | ? | ? | i | -0.5%[70.6 µM]
CN1C(=O)CCCCC1C(=O)NCc1cccc(F)c1 (configuration not stated) | i | -1.1% | i | 1.0%
COC(=O)c1cc2n(n1)CCCN(C(=O)COc1ccc(C)c(C)c1)C2 | 0.3% | -3.9% | i | -1.1%
CCC(=O)N1CCc2ccc(OCc3nc(C(=O)NCCOC)co3)cc2C1c1ccc(C)cc1 (configuration not stated) | -27.7% | 28.2µM* | i | 0.3%
O=C(Nc1cccc(Br)c1)N1CCC2(CC1)SCC(=O)N2Cc1ccco1 | 15.8µM* | 28.2µM* | ? | ?
O=C1CN(S(=O)(=O)c2ccc(F)cc2)CC(O)CN1CCCc1ccccc1 (configuration not stated) | -29.1% | ? | . | .
O=C(Nc1ccccc1)c1cnc(-c2ccc(F)cc2)nc1-c1ccncc1 | ? | 14.7% | i | -22.2%
COc1cc(F)ccc1-c1nc(N2CCOCC2)cc2c1CN(c1ccccc1)C2=O | -25.0%[138 µM] | ? | 70.8µM* | 1.2%[70.6 µM]
COc1ccc(-c2ccc(C(=O)N3CCN(C(=O)C4CCCC4)CC3)cc2)nn1 | -23.3% | -19.7% | . | .
Fc1ccc2nc(CO[C@H]3CN(Cc4cnc5ccccc5c4)C[C@H]3F)[nH]c2c1 | ? | 70.8µM* | i | ?
Cc1cc(C)n(Cc2cccc(C(=O)N[C@@H]3CCNC[C@H]3O)c2)n1 | -0.2% | -1.9% | i | 7.5%
COc1ccccc1Nc1ccnc(N2CCCC(C(=O)NCc3cccs3)C2)n1 (configuration not stated) | 31.6µM* | ? | . | .
CCc1c(C(=O)N2CCC(CO)(Cc3ccccc3)CC2)[nH]c2ccccc12 | ? | 20µM* | i | -8.4%
Cc1nn(-c2ccc(C(F)(F)F)cc2)c(C)c1[C@@H]1C=C[C@@H](NC(=O)CCCC(=O)O)C1 | -2.9% | -5.8% | i | -0.6%
COc1ccc(-c2ccnc(N[C@H]3CO[C@H]4[C@@H]3OC[C@@H]4NC(=O)NCc3ccccc3)n2)cc1 | ? | ? | i | -2.7%
Cc1nc(N2CCC(NC(=O)c3cccc4[nH]ccc34)CC2)cc(C(F)(F)F)n1 | ? | ? | i | -26.4%
O=C(C1CCCN(Cc2cccc(-c3cccs3)c2)C1)N1CCN(Cc2ccccc2)CC1 (configuration not stated) | 35.5µM* | ? | . | .
O=C(Nc1cccc(-c2ccc(N3CCOCC3)nn2)c1)Nc1ccccc1C(F)(F)F | ? | ? | 2.24µM* | -23.0%
O=C1Cc2c(-c3ccccc3Cl)n[nH]c2CN1Cc1ccccn1 | 79.4µM* | -13.3%[172 µM] | i | 3.7%[70.6 µM]
O[C@@H]1C[C@@H](c2nc(-c3ccccc3)no2)N(Cc2ncc[nH]2)C1 | -10.4%[174 µM] | -7.5%[172 µM] | 22.4µM* | 3.0%[70.6 µM]
SMILES | 3T3 cytotox | HEK cytotox | Luciferase inh | NPR1 antag
CC(C)C[C@@H]1N[C@H](C(=O)NCCOc2ccccc2)Cc2cn(C)c3cccc1c23 | 31.6µM* | 39.8µM* | i | -22.3%[70.6 µM]
Cc1ccsc1C(=O)N1CCC2(CC1)C(=O)N(c1cccc(F)c1)C2c1ccccc1 (configuration not stated) | ? | 25.1µM* | . | .
Cc1ccc(CNC(=O)C2CCN(C(=O)c3ncn4c3COC(c3ccccc3)C4)CC2)cc1 (configuration not stated) | -1.3% | 8.2% | 15.8µM* | -9.9%
O=C1c2cc(N3CCOCC3)nc(-c3ccc(F)cc3)c2CN1Cc1ccccc1 | ? | ? | i | -22.3%[70.6 µM]
CC(C)n1ccnc1CN1CCCC12CCN(c1ccc(C(F)(F)F)cn1)CC2 | ? | 35.5µM* | i | 2.5%
CN1CCC(N[C@H]2C[C@@H](Cc3cc(CN(C)Cc4ccccc4)on3)C2(C)C)CC1 | 28.2µM* | 39.8µM* | i | -17.6%[70.6 µM]
COc1cccc(CNc2ncnc3c2CN(C2CCCC2)C(=O)CN3C)c1 | ? | -0.8% | . | .
COc1ccc(-c2cn3cc(C(=O)NCC4CC4)nc3s2)cc1 | 50.1µM* | 63.1µM* | . | .
COc1ccc(F)cc1-c1ccc(CN2CCCCC2C(=O)N2CCc3ccccc3C2)cc1 (configuration not stated) | 39.8µM* | 31.6µM* | . | .
CCc1cc(=O)n(CC(=O)N2CCN(c3ccc(OC)cc3)CC2)c(N2CCOCC2)n1 | -18.5% | ? | i | -13.8%
O=C(NCc1cccc(C(F)(F)F)c1)C1CCc2nnc(-c3cccc(C(F)(F)F)c3)n21 (configuration not stated) | -24.7% | ? | . | .
CC(C(=O)N1CCCN(c2cc(-c3ccccc3)[nH]n2)CC1)c1ccccc1 (configuration not stated) | ? | ? | i | -18.8%
COc1ccc(CN2Cc3[nH]cnc3C[C@H]2c2nc(-c3ccc(C)cc3)no2)cc1 | 79.4µM* | 100µM* | 39.8µM* | -21.9%[70.6 µM]
Cc1ccc(-c2cccc(CN3CCCC3C(=O)NCc3cccs3)c2)cc1Cl (configuration not stated) | 15.8µM* | 35.5µM* | . | .
Cn1ccnc1-c1ccc(N2CCC(CO)(CCOc3ccccc3)CC2)nn1 | ? | ? | 39.8µM* | -18.6%
O=C(NCCc1ccccc1)Nc1cccc(-c2ccc(N3CCCCC3)nn2)c1 | -26.8% | ? | 0.251µM* | 8.91µM*
c1ccc(CNC[C@H]2Cn3c(-c4ccc5c(c4)OCCO5)cnc3CO2)cc1 | -22.3%[138 µM] | ? | i | -23.2%[70.6 µM]
Cc1ccc(Nc2ccnc(N3CCC(C(=O)NC4CCCC4)CC3)n2)cc1 | 35.5µM* | 44.7µM* | . | .
CC1(COc2cccnc2)COc2ccc(C(=O)NC3CCC(O)CC3)cc2N1 (configuration not stated) | ? | ? | i | -1.2%[70.6 µM]
Cc1nc(CN2C[C@H](C(=O)Nc3ccccc3)C[C@@H]2c2ccc(F)cc2)cs1 | ? | 70.8µM* | i | 0.2%[70.6 µM]
Cc1ccc(-n2c(C3CCN(C(=O)c4ccc(C)nc4)CC3)n[nH]c2=O)cc1 | 25.1µM* | 2.3% | i | 3.1%
Cc1cc(C)c(CNC(=O)c2cc(-c3ccccc3F)cc3c2OCCN3C)c(=O)[nH]1 | 50.1µM* | 70.8µM* | i | -18.0%[70.6 µM]
COc1ccc(CC(=O)N2CCCN(c3cc(-c4ccc(Cl)cc4)[nH]n3)CC2)cc1 | ? | 39.8µM* | i | ?
